{"source": "PubChem BioAssay", "data": [{"test": "small-molecule binders of probe aLefty1, primary screen, biochemical, small-molecule microarray, 635/667 nm fluorescence (AID 1153);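 further: score merges spot fluorescence with signal-to-noise ratio from the scanned slide images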", "conditions": "higher = more signal", "values": [{"smiles": "COc1cc(Cc2cc3c(c(-c4ccccc4)n2)[Si](C(C)C)(C(C)C)OC3)cc(OC)c1OC", "composite z-score": 0.0299}, {"smiles": "COCCOC(=O)N1C(=O)[C@@]2(c3cc(C#CCC(C(=O)OC)C(=O)OC)ccc31)[C@H](C(N)=O)[C@H]1C(=O)O[C@H](c3ccccc3)[C@H](c3ccccc3)N1[C@@H]2c1ccccc1OCCO", "composite z-score": -0.189}, {"smiles": "C[C@@]1([C@@H](NS(=O)(=O)c2cccc3cccnc23)c2ccc(-c3ccccc3)cc2)C[C@H]1C1CCCCC1", "composite z-score": 1.31}, {"smiles": "C=C(C(=O)CC[C@@H](OC(=O)c1ccccc1-c1ccccc1C(=O)O)c1ccc(CO)o1)C(C)C", "composite z-score": 0.0945}, {"smiles": "CCOC(=O)C1=CCC(c2cccn2C(=O)OC(C)(C)C)N(S(=O)(=O)c2ccc(C)cc2)C1", "note": "(stereo not given)", "composite z-score": 0.245}, {"smiles": "O=C1N(Cc2ccccc2)c2ccccc2C[C@@]12N=C(c1ccc(OCCCO)cc1)O[C@H]2c1ccccc1", "composite z-score": 0.383}, {"smiles": "Cc1ccc(S[C@]2(C(=O)NC3CC3)CC(=O)N(C3Cc4ccccc4C3)[C@@H]2c2ccc(CO)cc2I)cc1", "composite z-score": 0.227}, {"smiles": "CCc1cccc(NC(=O)O[C@H]2[C@H](OC(=O)Nc3ccccc3-c3ccccc3)[C@H](OC(=O)Nc3ccccc3-c3ccccc3)[C@@H](OC)O[C@@H]2CO)c1", "composite z-score": 0.0442}, {"smiles": "CC(C)C[C@H]1NC(=O)CNC(=O)[C@@]23C(=O)N[C@@H](Cc4ccccc4)C2[C@H](C)[C@@]2(C)O[C@H]2C3/C=C/C/C=C\\CNC1=O", "note": "(stereo not given in full)", "composite z-score": -0.103}, {"smiles": "C=C(/C=C\\CNS(=O)(=O)c1ccc(C)cc1)[C@H](O)[C@H]1CCCN1S(=O)(=O)c1ccccc1[N+](=O)[O-]", "composite z-score": -0.0366}]}]}
